In all, about 5,500 compounds went through this assay and about 2,000 (36%) were called active. About 18% were inconclusive and are not listed. Cut-off read from the data, not from the text of the source: active = normalized growth mostly below about 0.91 (no sharp cut-off); inconclusive = no clear call, values can overlap the other calls; inactive = mostly above about 0.92. This is one part of the list.
Test: chemical genetic growth profiling, strain panel (AID 1159580);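 note: tested at 20 µM; growth read once vehicle control cultures reached saturation at 30 °C; 1 = growth at the plate median or of vehicle wells; lower values mean less growth of the strain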
Details: growth OD

Measured: normalized growth

C[C@@H]1CC[C@H]2[C@@H](C)C(=O)O[C@@H]3O[C@@]4(C)CC[C@@H]1[C@]32OO4
active: S. cerevisiae deletion strains, locus YKL068W, stronger effect = lower value 0.914 | S. cerevisiae deletion strains, locus YKL085W, strain MDH1 (second series), stronger effect = lower value 0.906 | S. cerevisiae deletion strains, locus YKL085W, strain MDH1, stronger effect = lower value 0.906 | S. cerevisiae deletion strains, locus YKL160W, strain elf1, stronger effect = lower value 0.874 | S. cerevisiae deletion strains, locus YKL190W, strain CNB1, stronger effect = lower value 0.856 | S. cerevisiae deletion strains, locus YKR001C, strain vps1, stronger effect = lower value 0.692 | S. cerevisiae deletion strains, locus YLL001W, strain dnm1, stronger effect = lower value 0.824 | S. cerevisiae deletion strains, locus YLL026W, stronger effect = lower value 0.876 | S. cerevisiae deletion strains, locus YLR027C, strain aat2, stronger effect = lower value 0.865 | S. cerevisiae deletion strains, locus YLR039C, strain RIC1, stronger effect = lower value 0.353 | S. cerevisiae deletion strains, locus YLR058C, strain SHM2, stronger effect = lower value 0.852 | S. cerevisiae deletion strains, locus YLR113W, strain HOG1, stronger effect = lower value 0.698 | S. cerevisiae deletion strains, locus YLR221C, strain rsa3, stronger effect = lower value 0.812 | S. cerevisiae deletion strains, locus YLR262C, strain YPT6 (second series), stronger effect = lower value 0.375 | S. cerevisiae deletion strains, locus YLR262C, strain YPT6, stronger effect = lower value 0.364 | S. cerevisiae deletion strains, locus YLR268W, strain sec22, stronger effect = lower value 0.822 | S. cerevisiae deletion strains, locus YLR320W, strain mms22, stronger effect = lower value 0.674 | S. cerevisiae deletion strains, locus YLR330W, strain CHS5, stronger effect = lower value 0.879 | S. cerevisiae deletion strains, locus YLR342W, strain FKS1, stronger effect = lower value 0.885 | S. cerevisiae deletion strains, locus YLR370C, strain arc18, stronger effect = lower value 0.897 | S. cerevisiae deletion strains, locus YLR418C, strain cdc73, stronger effect = lower value 0.614 | S. cerevisiae deletion strains, locus YML016C, strain PPZ1, stronger effect = lower value 0.915 | S. cerevisiae deletion strains, locus YML032C, strain rad52, stronger effect = lower value 0.798 | S. cerevisiae deletion strains, locus YML120C, strain ndi1, stronger effect = lower value 0.839 | S. cerevisiae deletion strains, locus YMR058W, strain fet3, stronger effect = lower value 0.742 | S. cerevisiae deletion strains, locus YMR078C, strain ctf18, stronger effect = lower value 0.882 | S. cerevisiae deletion strains, locus YMR129W, stronger effect = lower value 0.899 | S. cerevisiae deletion strains, locus YMR205C, strain PFK2, stronger effect = lower value 0.779 | S. cerevisiae deletion strains, locus YMR223W, strain ubp8, stronger effect = lower value 0.878 | S. cerevisiae deletion strains, locus YMR231W, strain pep5, stronger effect = lower value 0.928 | S. cerevisiae deletion strains, locus YMR263W, strain SAP30, stronger effect = lower value 0.81 | S. cerevisiae deletion strains, locus YNL067W, strain RPL9B, stronger effect = lower value 0.86 | S. cerevisiae deletion strains, locus YNL071W, strain lat1, stronger effect = lower value 0.705 | S. cerevisiae deletion strains, locus YNL128W, strain TEP1, stronger effect = lower value 0.757 | S. cerevisiae deletion strains, locus YNL153C, strain GIM3, stronger effect = lower value 0.811 | S. cerevisiae deletion strains, locus YNL183C, strain NPR1, stronger effect = lower value 0.748 | S. cerevisiae deletion strains, locus YNL209W, strain ssb2, stronger effect = lower value 0.867 | S. cerevisiae deletion strains, locus YNL233W, strain BNI4, stronger effect = lower value 0.81 | S. cerevisiae deletion strains, locus YNL250W, strain rad50, stronger effect = lower value 0.87 | S. cerevisiae deletion strains, locus YNL271C, strain bni1, stronger effect = lower value 0.883 | S. cerevisiae deletion strains, locus YNL298W, strain CLA4, stronger effect = lower value 0.861 | S. cerevisiae deletion strains, locus YNL307C, strain MCK1, stronger effect = lower value 0.754 | S. cerevisiae deletion strains, locus YNL322C, strain KRE1 (second series), stronger effect = lower value 0.904 | S. cerevisiae deletion strains, locus YNL322C, strain KRE1, stronger effect = lower value 0.857 | S. cerevisiae deletion strains, locus YNR052C, strain pop2, stronger effect = lower value 0.842 | S. cerevisiae deletion strains, locus YOL147C, strain pex11, stronger effect = lower value 0.869 | S. cerevisiae deletion strains, locus YOR001W, strain rrp6, stronger effect = lower value 0.855 | S. cerevisiae deletion strains, locus YOR069W, strain VPS5, stronger effect = lower value 0.911 | S. cerevisiae deletion strains, locus YOR070C, strain gyp1, stronger effect = lower value 0.814 | S. cerevisiae deletion strains, locus YOR083W, strain WHI5, stronger effect = lower value 0.822 | S. cerevisiae deletion strains, locus YOR106W, strain vam3, stronger effect = lower value 0.784 | S. cerevisiae deletion strains, locus YOR144C, strain elg1, stronger effect = lower value 0.927 | S. cerevisiae deletion strains, locus YOR184W, strain ser1, stronger effect = lower value 0.705 | S. cerevisiae deletion strains, locus YOR231W, strain MKK1, stronger effect = lower value 0.745 | S. cerevisiae deletion strains, locus YOR265W, strain rbl2, stronger effect = lower value 0.913 | S. cerevisiae deletion strains, locus YOR270C, strain vph1, stronger effect = lower value 0.633 | S. cerevisiae deletion strains, locus YOR290C, strain snf2, stronger effect = lower value 0.847 | S. cerevisiae deletion strains, locus YPL051W, strain arl3, stronger effect = lower value 0.818 | S. cerevisiae deletion strains, locus YPL078C, strain atp4, stronger effect = lower value 0.796 | S. cerevisiae deletion strains, locus YPL241C, strain CIN2, stronger effect = lower value 0.924 | S. cerevisiae deletion strains, locus YPL256C, strain CLN2, stronger effect = lower value 0.704 | S. cerevisiae deletion strains, locus YPR119W, strain clb2, stronger effect = lower value 0.927 | S. cerevisiae deletion strains, locus YPR141C, strain kar3, stronger effect = lower value 0.907 | S. cerevisiae deletion strains, locus YPR167C, strain met16, stronger effect = lower value 0.909 | S. cerevisiae deletion strains, strain wtn01, stronger effect = lower value 0.818 | S. cerevisiae strains, strain wild type, stronger effect = lower value 0.852
inactive: S. cerevisiae deletion strains, locus YKL009W, strain mrt4, stronger effect = lower value 0.986 | S. cerevisiae deletion strains, locus YKR026C, strain gcn3, stronger effect = lower value 0.953 | S. cerevisiae deletion strains, locus YKR091W, strain srl3, stronger effect = lower value 0.949 | S. cerevisiae deletion strains, locus YLL041C, strain sdh2, stronger effect = lower value 0.946 | S. cerevisiae deletion strains, locus YLR102C, strain apc9, stronger effect = lower value 0.94 | S. cerevisiae deletion strains, locus YLR258W, strain gsy2, stronger effect = lower value 0.918 | S. cerevisiae deletion strains, locus YLR342W, strain FKS1 (second series), stronger effect = lower value 0.82 | S. cerevisiae deletion strains, locus YLR357W, strain rsc2, stronger effect = lower value 1.02 | S. cerevisiae deletion strains, locus YLR371W, strain rom2, stronger effect = lower value 0.929 | S. cerevisiae deletion strains, locus YLR384C, strain iki3, stronger effect = lower value 0.949 | S. cerevisiae deletion strains, locus YML124C, strain tub3, stronger effect = lower value 0.936 | S. cerevisiae deletion strains, locus YMR125W, strain sto1, stronger effect = lower value 0.925 | S. cerevisiae deletion strains, locus YMR307W, strain GAS1, stronger effect = lower value 0.651 | S. cerevisiae deletion strains, locus YNL248C, strain rpa49, stronger effect = lower value 0.902 | S. cerevisiae deletion strains, locus YNR049C, strain mso1, stronger effect = lower value 0.94 | S. cerevisiae deletion strains, locus YOL006C, strain TOP1, stronger effect = lower value 0.605 | S. cerevisiae deletion strains, locus YOL012C, strain htz1 0.461 | S. cerevisiae deletion strains, locus YOR061W, strain CKA2, stronger effect = lower value 0.92 | S. cerevisiae deletion strains, locus YOR080W, strain dia2, stronger effect = lower value 0.926 | S. cerevisiae deletion strains, locus YOR136W, strain idh2, stronger effect = lower value 0.93 | S. cerevisiae deletion strains, locus YOR316C, strain cot1, stronger effect = lower value 0.94 | S. cerevisiae deletion strains, locus YPL106C, strain sse1, stronger effect = lower value 0.894 | S. cerevisiae deletion strains, locus YPL240C, strain hsp82, stronger effect = lower value 0.949 | S. cerevisiae deletion strains, locus YPR163C, strain tif3, stronger effect = lower value 0.958

From PubChem BioAssay AID1159580 (chemical genetic matrix, 2015)
